High-throughput results (PubChem BioAssay)
Giardia FBPA inh – blocks Giardia fructose-bisphosphate aldolase activity | actives 0.71% (n = 290,000) | A8B2U2 | purified Giardia FBPA | Potency, µM (highest dose often 59.6 µM), for inactives: at the highest dose activity, negative = inhibition, most hits filed as inhibitors; further: potency means the concentration at half of the fitted maximal effect; nearly all actives have a fitted effect of over 55% in size
Target sequence (A8B2U2 whole entry, looked up): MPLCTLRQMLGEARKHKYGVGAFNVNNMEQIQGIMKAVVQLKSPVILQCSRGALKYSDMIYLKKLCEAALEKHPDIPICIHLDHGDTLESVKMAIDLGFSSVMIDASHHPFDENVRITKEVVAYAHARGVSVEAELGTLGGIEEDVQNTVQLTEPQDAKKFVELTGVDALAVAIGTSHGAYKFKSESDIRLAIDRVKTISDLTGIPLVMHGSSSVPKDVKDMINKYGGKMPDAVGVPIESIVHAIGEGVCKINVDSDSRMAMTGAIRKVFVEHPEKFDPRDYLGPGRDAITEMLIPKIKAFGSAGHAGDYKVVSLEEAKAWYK
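Giardia FBPA (40 nM reagent) was preincubated 10 min at RT with compound (up to 57.5 uM final), then substrate plus GAPDH/TPI/NAD/arsenate coupling system with diaphorase/resazurin was added; resorufin fluorescence (525/598 nm) was read after 20 min.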
Sm TGR block – inhibitors of Schistosoma mansoni thioredoxin glutathione reductase; Q962Y6; AID 485364; Potency, µM (titrated, usually from 114 µM), for inactives: at the highest dose activity change, negative = inhibition, usual class: inhibitors; actives 3% (n = 360,000); purified TGR, DTNB reduction, TNB absorbance 405 nm; further: potency means the concentration at half of the fitted maximal effect; nearly all actives have a fitted effect of over 60% in size
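Kinetic colorimetric format: TGR-catalysed, NADPH-driven DTNB reduction monitored via TNB absorbance. Enzyme dispensed at 20 nM; compound exposure 15 min at room temperature before reaction start.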
Pf growth 48h – inhibits P. falciparum growth in the first generation, 48 h | P. falciparum luciferase growth in erythrocytes, 48 h | Potency, µM (top dose mostly 28.7 µM), inactives show top-dose activity change, negative = inhibition, most hits filed as inhibitors | actives 5.9% (n = 310,000) | AID 504832; further: potency means the concentration at half of the fitted maximal effect
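Firefly luciferase activity from engineered P. falciparum reports growth; inhibitors lower the luminescent signal. Cultures contained 2% hematocrit erythrocytes at 0.1% final parasitemia.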
HCMV antiviral – human cytomegalovirus inhibition | HFF cells, HCMV-luciferase reporter, 72 h; active compounds read low | actives 4.5% (n = 410,000) | activity change, negative = inhibition, % at 57.5 µM; in the data active means activity change below about -60%; inconclusive means no clear call, values can overlap the other calls; inactive means above about -39%
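After 16 h attachment at 37C, HFF cells received test compound and HCMV-luciferase (1 PFU/cell); reporter luminescence read 72 h later, data normalized against buffer-only and known inhibitor Salinomycin.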
Pf growth 96h – P. falciparum growth inhibition at 96 hour, primary screen for plastid delayed-death inhibitors. P. falciparum luciferase reporter growth, 96 h. Potency, µM (series often up to 28.7 µM), inactives show top-dose activity change, negative = inhibition, actives largely listed as inhibitors. actives 6.9% (n = 320,000); further: potency means the concentration at half of the fitted maximal effect
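Erythrocytes infected with luciferase-expressing P. falciparum were dispensed at 2% hematocrit and 0.05% parasitemia (final), then incubated with compounds 96 hours at 37 C in 5% CO2. Luminescence after detection reagent addition reported growth.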
* = called active by the depositor; ? = inconclusive; · = not tested or not shown; + = active, no number; [ ] = remark or other dose. Hits are enriched below; roughly 14% of the tested compounds scored in any of these assays. Unless noted, the call rests on the fitted dose curve; in most records, active means well fitted curve in the direction sought with a large enough effect; inconclusive means small, poorly fitted or top-dose-only effect, or another doubt; inactive means no such curve, though single readings can be large; an effect the other way counts as inactive or inconclusive. On the % scale 0 is the no-effect control and ±100 the full control effect.

SMILES	Giardia FBPA inh	Sm TGR block	Pf growth 48h	HCMV antiviral	Pf growth 96h
O=c1c2sc3nc(N4CCOCC4)c4c(c3c2nnn1Cc1ccccc1)CCCC4	6%	-24%	?	-100*	?
CSCC[C@H](NC(=O)OC(C)(C)C)c1nnc(SCc2ccccc2)o1	-3%	-3%	6.6µM*	-22	-13%
COc1ccc(CNC(=O)c2sc3nc4n(c(=O)c3c2C)CCCCC4)cc1	·	8.9µM*	·	16	·
Cc1onc(-c2ccccc2)c1C(=O)NCCCc1ccccc1	·	-20%	11%	4	-1%
O=[N+]([O-])C(/C=C(/Cl)[N+](=O)[O-])=C(N1CCCCC1)N1CCCCC1	-14%	25µM*	8.3µM*	-24	5.2µM*
CC(=O)O[C@]1(C(C)=O)CC[C@H]2[C@@H]3C=CC4=CC(=O)C=C[C@]4(C)[C@H]3CC[C@@]21C	-2%	-11%	12µM*	-38	4.7µM*
O=C(O)CC1(CC(=O)NCc2cc(F)cc3c2OCOC3)CCCCC1	1%	6%	-15%	1	?
Cc1cc(Cl)c(S(=O)(=O)N2CCCC2)cc1OCC(=O)NC1CCCCC1	5%	17%	·	-96*	0.083µM*
COc1ccc(C(=O)NC(=S)Nc2ccc(S(=O)(=O)Nc3cc(OC)ncn3)cc2)cc1	-19%	20µM*	1%	-17	0%
O=C(c1cn(-c2ccccc2)nc1-c1ccc(Br)cc1)N1CCOCC1	5%	2%	?	?	8%
CNC(=O)[C@H](Cc1c[nH]c2ccccc12)NC(=O)[C@@H](CC(=O)NO)CC(C)C	·	·	3.8µM*	·	11%
CN1C(=O)N(C)C2(c3ccccc3)Nn3c(s/c(=C/c4ccccc4F)c3=O)=NC12c1ccccc1 (centres undefined)	7%	-9%	3%	·	·
C=CCN1C(=O)/C(=C/c2ccc(Br)s2)C(=O)NC1=S	15%	2.5µM*	53%	32	37%
CCN(CC)CCN(C(=O)Cn1nnc(-c2ccc(OC)c(OC)c2)n1)C(C(=O)NC1CCCC1)c1ccc(F)cc1 (centres undefined)	2%	-10%	·	-21	-23%
O=C(Nc1ccc(OCC(=O)N2CCC(Cc3ccccc3)CC2)cc1)c1ccco1	-2%	0%	·	-83*	-38%
Cc1c(C(=O)N2CCN(Cc3ccc4c(c3)OCO4)CC2)sc2ncnc(N3CCN(c4ccccc4F)CC3)c12	·	-5%	-8%	-76*	?
Brc1cc2[nH]cnc2c2ccccc12	18µM*	?	?	21	·
Cc1cccc(NC(=O)c2cnc3scc(C)n3c2=O)c1	10%	7%	89%	108	128%
CCOC(=O)/C(C)=N/NC(C)=O	1%	·	·	·	·
Oc1ccccc1/C=N/Nc1nccnc1Cl	-9%	0%	·	-100*	-11%
C=C1C(=O)[C@]23C[C@H]1CC[C@H]2[C@]1(C)[C@@H](OC(C)=O)CC[C@@](C)(C(=O)OC)[C@H]1C[C@@H]3OC(C)=O	·	·	·	-100*	·
COc1ccc(CCNCc2ccc3c(c2)n(C)c(=O)n3C)cc1OC	·	-9%	·	-3	·
CCc1nc2c(OCc3ccc(F)cc3)cccn2c1N(C)C(=O)c1ccc(C)cc1	·	·	·	-8	·
CCOc1cc2c(cc1OCC)-n1cccc1C(c1ccc(OC(F)F)cc1)NC2 (centres undefined)	0%	0%	13µM*	-24	36%
CCOc1ccc(S(=O)(=O)N2CCC(C(=O)OC(C)C(=O)NC3CCCCC3C)CC2)cc1 (centres undefined)	·	4%	8.3µM*	0	13µM*
SMILES	Giardia FBPA inh	Sm TGR block	Pf growth 48h	HCMV antiviral	Pf growth 96h
CC(C)(O)C(=O)N=Nc1c(O)[nH]c2ccccc12	0%	9%[57.1 µM]	112%	43	2%
CSC1=NC(C)(C)C=C(/C=C/c2ccc(Cl)cc2Cl)N1	-23%	20µM*	?	-87*	12µM*
COc1cscc1C(N)=O	8%	11%	-23%	32	?
Cc1ccc(-n2ncc(C(=O)NCCCN3CCCCC3)c2C2CCN(C(=O)OC(C)(C)C)CC2)cc1	·	-9%	·	+	·
Cc1ccc([C@H]2C[C@H](n3cc(C4CC4)nn3)[C@@H](O)CN2C(=O)C2CCCCC2)cc1	·	·	·	-28	·
O=C(COC(=O)CNC(=O)c1ccccc1)Nc1ccc(Cl)cn1	·	·	·	-61*	·
CCOc1ccc2nc(CN3CCN(Cc4ccccc4OCC)C(CCO)C3)ccc2c1 (centres undefined)	-27%	?	?	8	?
O=C(CNC(=O)C12CC3CC(CC(C3)C1)C2)Nc1ncccc1O	·	-1%	0%	7	30%
COC(=O)C1CN(C#N)N(c2ccc(Cl)cc2)C12c1ccccc1-c1ccccc12 (centres undefined)	-8%	5.6µM*	3.3µM*	·	18%
O=C(CN1CCN(S(=O)(=O)c2ccc3c(c2)OCCCO3)CC1)N1CCc2ccccc21	·	·	·	17	·
Oc1ccc(/C=N/N2CCN(C3c4ccccc4-c4ccccc43)CC2)cc1	29%	0%	37%	-34	32%
Fc1ccc(NC(=S)Nc2cc(Cl)ccc2Cl)cc1	-12%	·	20%	-33	63%
Cc1ccc(-n2nc(C)c3c2OC(N)=C(C#N)C3c2ccc(C)o2)cc1 (centres undefined)	?	22µM*	-25%	51	?
COc1ccc(C(=O)Nc2ccccc2C(=O)NC(Cc2ccc(O)cc2)C(=O)NNC(=O)c2ccccc2Cl)cc1 (centres undefined)	-5%	-1%	5.2µM*	?	32%
COc1ccc(-c2nnc3sc(-c4cccs4)nn23)cc1OC	2%	-28%	-9%	-8	12µM*
Cc1ccc(NC(=O)CN2C(=O)CSc3ccc(S(=O)(=O)N4CCCC4)cc32)cc1F	·	5%	·	-29	·
CN(CC(=O)Nc1ccc(F)cc1[N+](=O)[O-])C1CCS(=O)(=O)C1 (centres undefined)	·	·	·	34	·
CCN(CC)S(=O)(=O)c1ccc(C)c(NC(=S)Nc2cccc(S(=O)(=O)N3CCCCCC3)c2)c1	-9%	-26%	-3%	-77*	?
C=C1C2CC[C@@]3(C)C(c4ccoc4)OC(=O)C[C@@]13OC1CC(OC(C)=O)C(C)(C)C(CC(=O)OC)[C@@]12C (some centres undefined)	-9%	·	·	·	·
C#CCNC(=O)C1=C[C@@H](c2ccc3c(c2)OCO3)[C@H](CCCO)[C@@H](OCC)O1	-3%	45µM*	1%	2	?
CO[C@H]1COC(=O)C/C=C\[C@H](C)[C@@H](OC)COC(=O)[C@@H](C)COC(=O)C/C=C\[C@@H]1C	0%[12.9 µM]	·	·	·	·
CC(=O)Nc1cc2c(cc1[N+](=O)[O-])-c1ccc(F)cc1C2	·	·	·	88	·
